In PubChem BioAssay AID1159580 (chemical genetic matrix, 2015):
Screen size: about 5,500 compounds; about 2,000 (36%) were called active. Roughly 18% stayed inconclusive and do not appear here. Cut-off read from the data, not from the text of the source: active = normalized growth mostly below about 0.91 (no sharp cut-off); inconclusive = no clear call, values can overlap the other calls; inactive = mostly above about 0.92. Some of the results follow.

Test: chemical genetic growth profiling, strain panel (AID 1159580);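 note: tested at 20 µM; growth read once vehicle control cultures reached saturation at 30 °C; 1 = growth at the plate median or of vehicle wells; lower values mean less growth of the strain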
Conditions: growth OD

Measured: normalized growth

COc1cc2c(cc1OC)C(=O)OC2
inactive: S. cerevisiae deletion strains, locus YJR075W, strain HOC1, stronger effect = lower value 1.01 | S. cerevisiae deletion strains, locus YKL009W, strain mrt4, stronger effect = lower value 1.05 | S. cerevisiae deletion strains, locus YKL068W, stronger effect = lower value 1 | S. cerevisiae deletion strains, locus YKL085W, strain MDH1 (second series), stronger effect = lower value 1.01 | S. cerevisiae deletion strains, locus YKL085W, strain MDH1, stronger effect = lower value 1.01 | S. cerevisiae deletion strains, locus YKL160W, strain elf1, stronger effect = lower value 0.994 | S. cerevisiae deletion strains, locus YKL190W, strain CNB1, stronger effect = lower value 1 | S. cerevisiae deletion strains, locus YKR001C, strain vps1, stronger effect = lower value 1.01 | S. cerevisiae deletion strains, locus YKR026C, strain gcn3, stronger effect = lower value 0.992 | S. cerevisiae deletion strains, locus YKR091W, strain srl3, stronger effect = lower value 0.996 | S. cerevisiae deletion strains, locus YLL001W, strain dnm1, stronger effect = lower value 0.996 | S. cerevisiae deletion strains, locus YLL026W, stronger effect = lower value 0.991 | S. cerevisiae deletion strains, locus YLL041C, strain sdh2, stronger effect = lower value 1 | S. cerevisiae deletion strains, locus YLR027C, strain aat2, stronger effect = lower value 1 | S. cerevisiae deletion strains, locus YLR039C, strain RIC1, stronger effect = lower value 1.02 | S. cerevisiae deletion strains, locus YLR058C, strain SHM2, stronger effect = lower value 1.01 | S. cerevisiae deletion strains, locus YLR102C, strain apc9, stronger effect = lower value 1 | S. cerevisiae deletion strains, locus YLR113W, strain HOG1, stronger effect = lower value 0.971 | S. cerevisiae deletion strains, locus YLR221C, strain rsa3, stronger effect = lower value 1.01 | S. cerevisiae deletion strains, locus YLR258W, strain gsy2, stronger effect = lower value 0.992 | S. cerevisiae deletion strains, locus YLR262C, strain YPT6 (second series), stronger effect = lower value 1.02 | S. cerevisiae deletion strains, locus YLR262C, strain YPT6, stronger effect = lower value 1.02 | S. cerevisiae deletion strains, locus YLR268W, strain sec22, stronger effect = lower value 0.979 | S. cerevisiae deletion strains, locus YLR320W, strain mms22, stronger effect = lower value 0.995 | S. cerevisiae deletion strains, locus YLR330W, strain CHS5, stronger effect = lower value 1.01 | S. cerevisiae deletion strains, locus YLR342W, strain FKS1 (second series), stronger effect = lower value 1.07 | S. cerevisiae deletion strains, locus YLR342W, strain FKS1, stronger effect = lower value 0.999 | S. cerevisiae deletion strains, locus YLR357W, strain rsc2, stronger effect = lower value 0.96 | S. cerevisiae deletion strains, locus YLR370C, strain arc18, stronger effect = lower value 0.997 | S. cerevisiae deletion strains, locus YLR371W, strain rom2, stronger effect = lower value 1.01 | S. cerevisiae deletion strains, locus YLR384C, strain iki3, stronger effect = lower value 0.988 | S. cerevisiae deletion strains, locus YLR418C, strain cdc73, stronger effect = lower value 0.925 | S. cerevisiae deletion strains, locus YML016C, strain PPZ1, stronger effect = lower value 1 | S. cerevisiae deletion strains, locus YML032C, strain rad52, stronger effect = lower value 1.01 | S. cerevisiae deletion strains, locus YML120C, strain ndi1, stronger effect = lower value 1.01 | S. cerevisiae deletion strains, locus YML124C, strain tub3, stronger effect = lower value 0.994 | S. cerevisiae deletion strains, locus YMR058W, strain fet3, stronger effect = lower value 0.999 | S. cerevisiae deletion strains, locus YMR078C, strain ctf18, stronger effect = lower value 1 | S. cerevisiae deletion strains, locus YMR125W, strain sto1, stronger effect = lower value 0.984 | S. cerevisiae deletion strains, locus YMR129W, stronger effect = lower value 0.992 | S. cerevisiae deletion strains, locus YMR205C, strain PFK2, stronger effect = lower value 1.01 | S. cerevisiae deletion strains, locus YMR223W, strain ubp8, stronger effect = lower value 1.02 | S. cerevisiae deletion strains, locus YMR231W, strain pep5, stronger effect = lower value 0.99 | S. cerevisiae deletion strains, locus YMR263W, strain SAP30, stronger effect = lower value 0.994 | S. cerevisiae deletion strains, locus YMR307W, strain GAS1, stronger effect = lower value 1.09 | S. cerevisiae deletion strains, locus YNL067W, strain RPL9B, stronger effect = lower value 0.997 | S. cerevisiae deletion strains, locus YNL071W, strain lat1, stronger effect = lower value 0.995 | S. cerevisiae deletion strains, locus YNL128W, strain TEP1, stronger effect = lower value 0.99 | S. cerevisiae deletion strains, locus YNL153C, strain GIM3, stronger effect = lower value 0.978 | S. cerevisiae deletion strains, locus YNL183C, strain NPR1, stronger effect = lower value 0.987 | S. cerevisiae deletion strains, locus YNL209W, strain ssb2, stronger effect = lower value 0.979 | S. cerevisiae deletion strains, locus YNL233W, strain BNI4, stronger effect = lower value 0.992 | S. cerevisiae deletion strains, locus YNL248C, strain rpa49, stronger effect = lower value 0.978 | S. cerevisiae deletion strains, locus YNL250W, strain rad50, stronger effect = lower value 0.995 | S. cerevisiae deletion strains, locus YNL271C, strain bni1, stronger effect = lower value 1 | S. cerevisiae deletion strains, locus YNL298W, strain CLA4, stronger effect = lower value 1.02 | S. cerevisiae deletion strains, locus YNL307C, strain MCK1, stronger effect = lower value 1.02 | S. cerevisiae deletion strains, locus YNL322C, strain KRE1 (second series), stronger effect = lower value 0.996 | S. cerevisiae deletion strains, locus YNL322C, strain KRE1, stronger effect = lower value 1.01 | S. cerevisiae deletion strains, locus YNR049C, strain mso1, stronger effect = lower value 1 | S. cerevisiae deletion strains, locus YNR052C, strain pop2, stronger effect = lower value 1.01 | S. cerevisiae deletion strains, locus YOL006C, strain TOP1, stronger effect = lower value 0.996 | S. cerevisiae deletion strains, locus YOL012C, strain htz1 0.744 | S. cerevisiae deletion strains, locus YOL147C, strain pex11, stronger effect = lower value 1 | S. cerevisiae deletion strains, locus YOR001W, strain rrp6, stronger effect = lower value 0.993 | S. cerevisiae deletion strains, locus YOR061W, strain CKA2, stronger effect = lower value 1 | S. cerevisiae deletion strains, locus YOR069W, strain VPS5, stronger effect = lower value 1.01 | S. cerevisiae deletion strains, locus YOR070C, strain gyp1, stronger effect = lower value 0.984 | S. cerevisiae deletion strains, locus YOR080W, strain dia2, stronger effect = lower value 1.01 | S. cerevisiae deletion strains, locus YOR083W, strain WHI5, stronger effect = lower value 0.996 | S. cerevisiae deletion strains, locus YOR106W, strain vam3, stronger effect = lower value 0.99 | S. cerevisiae deletion strains, locus YOR136W, strain idh2, stronger effect = lower value 1 | S. cerevisiae deletion strains, locus YOR144C, strain elg1, stronger effect = lower value 1 | S. cerevisiae deletion strains, locus YOR184W, strain ser1, stronger effect = lower value 1.04 | S. cerevisiae deletion strains, locus YOR231W, strain MKK1, stronger effect = lower value 0.991 | S. cerevisiae deletion strains, locus YOR265W, strain rbl2, stronger effect = lower value 1.01 | S. cerevisiae deletion strains, locus YOR270C, strain vph1, stronger effect = lower value 0.971 | S. cerevisiae deletion strains, locus YOR290C, strain snf2, stronger effect = lower value 1.01 | S. cerevisiae deletion strains, locus YOR316C, strain cot1, stronger effect = lower value 1.01 | S. cerevisiae deletion strains, locus YPL051W, strain arl3, stronger effect = lower value 0.994 | S. cerevisiae deletion strains, locus YPL055C, strain LGE1, stronger effect = lower value 0.973 | S. cerevisiae deletion strains, locus YPL078C, strain atp4, stronger effect = lower value 1.01 | S. cerevisiae deletion strains, locus YPL106C, strain sse1, stronger effect = lower value 0.901 | S. cerevisiae deletion strains, locus YPL240C, strain hsp82, stronger effect = lower value 0.988 | S. cerevisiae deletion strains, locus YPL241C, strain CIN2, stronger effect = lower value 1 | S. cerevisiae deletion strains, locus YPL256C, strain CLN2, stronger effect = lower value 1 | S. cerevisiae deletion strains, locus YPR119W, strain clb2, stronger effect = lower value 0.995 | S. cerevisiae deletion strains, locus YPR141C, strain kar3, stronger effect = lower value 1 | S. cerevisiae deletion strains, locus YPR163C, strain tif3, stronger effect = lower value 0.989 | S. cerevisiae deletion strains, locus YPR167C, strain met16, stronger effect = lower value 1 | S. cerevisiae deletion strains, strain wtn01, stronger effect = lower value 1 | S. cerevisiae strains, strain wild type, stronger effect = lower value 1.01
